Laboratory results reported in the supplement of paper PMC10681739.

target: T1, ETS1 (UniProt P14921); assay: TF binding intensity (PBM fluorescence), negative control probe (arbitrary fluorescence units); higher = stronger binding
T1 sequence: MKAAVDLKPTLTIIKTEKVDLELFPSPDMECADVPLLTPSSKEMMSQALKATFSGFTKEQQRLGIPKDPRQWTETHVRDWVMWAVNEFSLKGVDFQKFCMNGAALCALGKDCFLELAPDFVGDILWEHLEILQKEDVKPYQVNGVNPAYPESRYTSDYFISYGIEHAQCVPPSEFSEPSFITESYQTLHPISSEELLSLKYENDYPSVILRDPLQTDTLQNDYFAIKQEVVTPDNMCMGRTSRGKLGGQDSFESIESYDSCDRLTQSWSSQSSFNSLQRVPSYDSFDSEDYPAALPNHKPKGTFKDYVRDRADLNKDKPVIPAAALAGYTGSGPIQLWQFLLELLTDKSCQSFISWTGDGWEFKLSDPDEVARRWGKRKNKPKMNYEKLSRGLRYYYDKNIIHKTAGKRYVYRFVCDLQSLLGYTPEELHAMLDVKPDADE
Experimental: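 gcPBM negative-control 36-bp genomic probes lacking TF binding sites. Each was incubated with recombinant human ETS1 or RUNX1 alone and detected by antibody fluorescence. Values are medians over replicate spots (4 spots for the ETS1-RUNX1 arrays, 3 for the ETS1-ETS1 array). The probes sit in constant array flanks that are not printed.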

Sequence | TF binding intensity
AATAAAGGTGAGGCAGTCCAGAGTATTTCAAAACGG (protein concentration 10 nM) | 116
CTCTGTTACAAAGCTTCACTTCTTAAGAGAGGGCTG (protein concentration 10 nM) | 134
AGCCCGGGTGACTTGAGAGTAATTAATGTGCAAAGA (protein concentration 10 nM) | 106
TGGACTAACTCCATTGCCTTTGTATACATTGGTTTC (protein concentration 10 nM) | 102
GAGGGTCCCGGCTCTGCCGCAGGCGGGCGGGGCAGA (protein concentration 1 nM) | 339
CCGGGCCGCTGCGGGCTCCCCAGCTCCCCACAGATC (protein concentration 10 nM) | 147
